According to PubChem BioAssay AID1561 (National Center for Advancing Translational Sciences (NCATS), 2009):
Activity calls are given as the source filed them. Calls come from the whole dose curve; as a rule, active = well fitted curve in the direction sought with a large enough effect; inactive = no such curve, though single readings can be large or run the other way.

Test: Secondary Assay for lipid storage modulators. Cytotoxcity
Conditions: Drosophila S3 cells viability, CellTiter-Glo luminescence, 24 h; series mostly up to 46.1 µM
Text: NIH Molecular Libraries Probe Production Centers Network [MLPCN] NIH Chemical Genomics Center [NCGC] MLPCN Grant: TBA Assay Submitter (PI): Beller, Mathias; Max-Planck-Institut fur Biophysikalische Chemie, Germany. NCGC Assay Overview: Storing lipids as a reservoir for energy or the anabolism of elementary metabolites is a common feature of probably all cells and is conserved from bacteria to humans. The universal cellular lipid storage organelle is the so-called lipid storage droplet (LD). Although ubiquitous, LDs share a simple structure composed of a hydrophobic core that harbors the storage lipids, which is shielded by a droplet-specific phospholipid monolayer to which proteins are attached. The current model of LD biogenesis involves an incorporation of the lipid core into the membrane leaflets of the endoplasmic reticulum (ER) followed by a subsequent budding-like maturation of a LD, which ultimately pinches off. Once released, LD volume can increase by localized lipogenesis or fusion of existing droplet. Storage lipids are re-mobilized enzymatically by lipase activity. […]
Assay Protocol Summary: Cytotoxcity assay was performed with embryonic Drosophila S3 cells (Bloomington Drosophila Genomics Resource Center [DGRC]). […] Luminescence was detected on the Perkin Elmer ViewLux.

Structure (SMILES)	outcome
COC(=O)c1ccccc1NC(=O)c1ccc(F)cc1	inactive
